# The panel holds about 79,000 compounds, 15% with a hit somewhere; the sample as a whole holds those more often. A number with no mark means an inactive call. Active and inactive are the calls of the source. Cut-off read from the data, not from the text of the source: active = growth inhibition above about 70%; inactive = the rest.
# Experiment: NCI Yeast Anticancer Drug Screen. Data for the bub3 strain (AID 167)
# Conditions: S. cerevisiae bub3 mutant strain, at 50.0 µM (retest, dose inferred, filed as 5.0), active compounds read high
# Procedure, shortened: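 Readout: yeast growth inhibition, expressed relative to vehicle-only wells. The test organism is a mutant strain from a panel with lesions in DNA repair or checkpoint genes.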
row,Structure (SMILES),growth inhibition
1,Cc1cccc2c1C(=O)N(CC[P+](c1ccccc1)(c1ccccc1)c1ccccc1)C2=O,95% (active)
2,CCCCCN=Cc1c(O)c(O)c(C(C)C)c2cc(C)c(-c3c(C)cc4c(C(C)C)c(O)c(O)c(C=NCCCCC)c4c3O)c(O)c12,40%
3,CCN(CC)CCNc1ccc(C)c2sc3ccc(OC)cc3c(=O)c12,99% (active)
4,O=S(=O)(c1ccc(NC(=S)NCc2ccncc2)cc1)N1CCCCC1,-18%
5,Nc1nn2c(C(Br)Br)cc(C(Br)Br)nc2c1[N+](=O)[O-],100% (active)
6,O=C1C=CC(=O)N1c1ccccc1 (tested in a mixture with another compound),77% (active)
7,O=C(O)CCSc1ncnc2nc[nH]c12,-7%
8,CCN(CC)CCCC(=O)Nc1cc(OC)cc2cccnc12,-3%
9,CC(=O)OC(C#N)CC(C)(C)/[N+]([O-])=[N+](\[O-])C(C)(C)CC(C#N)OC(C)=O (configuration not stated),79% (active)
10,ICCCCCCCCCC[n+]1ccc2ccccc2c1,99% (active)
11,Clc1ccc(C(c2ccc(Cl)cc2)c2cncnc2)cc1,97% (active)
12,NC1=NC(c2ccccc2)CC(c2cc(Cl)cc(Br)c2O)=N1 (configuration not stated),34%
13,CC(NNC(=S)NCc1ccccc1)c1cc2ccccc2cn1 (configuration not stated),93% (active)
14,C=CCOC(=O)CC(O)C(=O)OCC=C (configuration not stated),-8%
15,OC(C(=Nc1ccccc1)c1ccccc1)c1ccccc1 (configuration not stated),98% (active)
16,C=CC1(NC(=O)c2ccccc2)CCC(C(C)(C)C)CC1 (configuration not stated),95% (active)
17,CCN(CC)CC(O)c1ccnc2c(O)cccc12 (configuration not stated),42%

# Source: PubChem BioAssay (NCI)
